Results from publication PMC7862700, “An all-to-all approach to the identification of sequence-specific readers for epigenetic DNA modifications on cytosine”.

Columns and labels:
Assay in all cases: DAPPL (digital affinity profiling via proximity ligation, sequencing); 10 mM Tris-HCl pH 7.5, 50 mM NaCl, 1 mM DTT, 4% glycerol, room temperature, 30 min; GST-TFs on glutathione beads, 16-mer random dsDNA library, 0.1% formaldehyde crosslink after washing; high values mean tight binding
Details in all cases: protein: recombinant; tags: N-terminal GST; dsDNA, one strand shown
FLI1 = biological target: T1, FLI1 (Homo sapiens, UniProt Q01543 1-452)
T1 sequence: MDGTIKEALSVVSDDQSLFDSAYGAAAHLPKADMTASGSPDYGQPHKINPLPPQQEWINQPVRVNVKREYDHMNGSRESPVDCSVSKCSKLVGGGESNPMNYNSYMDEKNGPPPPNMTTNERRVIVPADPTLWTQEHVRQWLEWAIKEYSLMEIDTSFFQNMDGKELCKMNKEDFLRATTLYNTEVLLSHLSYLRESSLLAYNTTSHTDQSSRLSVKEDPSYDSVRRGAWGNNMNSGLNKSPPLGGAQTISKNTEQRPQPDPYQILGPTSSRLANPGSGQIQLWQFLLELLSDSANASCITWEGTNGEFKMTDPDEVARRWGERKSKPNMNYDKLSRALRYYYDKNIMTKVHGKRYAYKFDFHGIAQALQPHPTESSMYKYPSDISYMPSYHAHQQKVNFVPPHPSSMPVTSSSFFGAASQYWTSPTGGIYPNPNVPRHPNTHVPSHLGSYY
Method in brief: (§1)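 Yeast served to express human transcription factors as GST fusions, which were then captured on glutathione beads and labelled with DNA barcodes. Pooled with a tag-only sample, they were incubated with 200 nmole of a 16-mer random double-stranded DNA library for 30 min at room temperature in Tris/NaCl/DTT/glycerol buffer, washed, crosslinked with 0.1% formaldehyde, ligated by proximity, amplified by PCR and sequenced. Dividing each hexamer's read frequency for a factor by its frequency for the tag-only sample gives the binding signal.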

ELK1 = biological target: T2, ELK1 (Homo sapiens, UniProt P19419 1-428)
T2 sequence: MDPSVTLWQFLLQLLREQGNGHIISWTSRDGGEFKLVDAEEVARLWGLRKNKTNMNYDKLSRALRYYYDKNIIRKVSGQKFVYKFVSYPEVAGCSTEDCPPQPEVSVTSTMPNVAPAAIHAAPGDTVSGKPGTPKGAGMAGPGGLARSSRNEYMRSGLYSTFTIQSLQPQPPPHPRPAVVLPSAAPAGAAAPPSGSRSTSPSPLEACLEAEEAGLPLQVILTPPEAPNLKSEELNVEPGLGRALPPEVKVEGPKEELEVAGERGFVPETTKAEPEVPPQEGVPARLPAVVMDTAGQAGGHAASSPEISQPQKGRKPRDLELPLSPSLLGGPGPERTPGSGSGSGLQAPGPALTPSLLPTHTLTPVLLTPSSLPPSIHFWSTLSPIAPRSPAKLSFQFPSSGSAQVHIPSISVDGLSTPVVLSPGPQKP
Method in brief: as §1

GABPA = biological target: T3, GABPA (Homo sapiens, UniProt Q06546 1-454)
T3 sequence: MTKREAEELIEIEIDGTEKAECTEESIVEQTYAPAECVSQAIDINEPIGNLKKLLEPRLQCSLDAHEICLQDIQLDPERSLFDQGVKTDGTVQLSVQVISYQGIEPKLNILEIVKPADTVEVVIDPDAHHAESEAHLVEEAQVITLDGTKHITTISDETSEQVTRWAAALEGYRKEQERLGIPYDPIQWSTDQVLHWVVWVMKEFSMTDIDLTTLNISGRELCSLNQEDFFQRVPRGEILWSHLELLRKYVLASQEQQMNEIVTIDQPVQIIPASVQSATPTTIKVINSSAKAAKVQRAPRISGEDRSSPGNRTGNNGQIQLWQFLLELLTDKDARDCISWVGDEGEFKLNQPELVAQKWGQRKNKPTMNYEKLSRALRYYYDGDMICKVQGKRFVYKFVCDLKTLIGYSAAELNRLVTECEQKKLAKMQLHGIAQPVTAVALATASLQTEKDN
Method in brief: as §1

ERG = biological target: T4, ERG (Homo sapiens, UniProt P11308 1-479)
T4 sequence: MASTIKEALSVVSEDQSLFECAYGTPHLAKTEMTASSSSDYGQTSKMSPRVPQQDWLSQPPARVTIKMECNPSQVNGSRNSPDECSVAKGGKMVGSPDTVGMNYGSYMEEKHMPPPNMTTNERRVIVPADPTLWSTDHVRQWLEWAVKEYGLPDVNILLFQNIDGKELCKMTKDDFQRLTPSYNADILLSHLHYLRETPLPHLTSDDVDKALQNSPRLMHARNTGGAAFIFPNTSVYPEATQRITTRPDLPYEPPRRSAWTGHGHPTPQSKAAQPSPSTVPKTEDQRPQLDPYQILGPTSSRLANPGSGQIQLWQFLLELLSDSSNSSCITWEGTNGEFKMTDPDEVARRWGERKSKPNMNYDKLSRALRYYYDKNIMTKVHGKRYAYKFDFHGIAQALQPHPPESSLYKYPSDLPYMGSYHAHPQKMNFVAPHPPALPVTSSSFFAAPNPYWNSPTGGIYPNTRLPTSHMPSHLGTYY
Method in brief: as §1

ELF1 = ELF1 (Homo sapiens, UniProt P32519 1-619)
Chain of ELF1 (P32519 whole entry): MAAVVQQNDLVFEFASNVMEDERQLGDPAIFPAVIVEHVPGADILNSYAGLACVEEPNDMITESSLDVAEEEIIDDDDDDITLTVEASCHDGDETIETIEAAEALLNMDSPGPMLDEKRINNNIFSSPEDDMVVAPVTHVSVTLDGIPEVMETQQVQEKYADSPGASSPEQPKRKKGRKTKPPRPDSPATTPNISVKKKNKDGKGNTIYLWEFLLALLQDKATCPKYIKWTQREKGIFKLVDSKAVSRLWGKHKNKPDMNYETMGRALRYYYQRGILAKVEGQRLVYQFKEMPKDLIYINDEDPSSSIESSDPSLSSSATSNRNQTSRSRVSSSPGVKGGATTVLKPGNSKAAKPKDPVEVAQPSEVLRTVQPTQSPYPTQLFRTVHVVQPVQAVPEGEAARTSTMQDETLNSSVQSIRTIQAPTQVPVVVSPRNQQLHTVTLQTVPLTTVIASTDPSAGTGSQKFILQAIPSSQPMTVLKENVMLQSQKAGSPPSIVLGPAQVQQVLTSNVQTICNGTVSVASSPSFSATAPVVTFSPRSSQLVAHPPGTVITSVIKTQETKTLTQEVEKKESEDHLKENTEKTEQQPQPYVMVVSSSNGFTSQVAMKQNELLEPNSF
Method in brief: as §1

EHF = biological target: T5, EHF (Homo sapiens, UniProt Q9NZC4 1-300)
T5 sequence: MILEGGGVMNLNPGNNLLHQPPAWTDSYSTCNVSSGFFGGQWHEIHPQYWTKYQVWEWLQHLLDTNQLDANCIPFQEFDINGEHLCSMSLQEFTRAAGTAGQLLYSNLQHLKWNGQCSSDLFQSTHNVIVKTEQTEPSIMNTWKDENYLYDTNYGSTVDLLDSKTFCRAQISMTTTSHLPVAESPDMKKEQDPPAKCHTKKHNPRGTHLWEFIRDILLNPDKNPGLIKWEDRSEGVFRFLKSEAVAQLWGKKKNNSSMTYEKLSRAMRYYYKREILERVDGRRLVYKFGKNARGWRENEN
Method in brief: as §1

SPI1 = SPI1 (Homo sapiens, UniProt P17947 1-270)
Method in brief: as §1

SPIB = SPIB (Homo sapiens, UniProt Q01892 1-262)
Chain of SPIB (Q01892 whole entry): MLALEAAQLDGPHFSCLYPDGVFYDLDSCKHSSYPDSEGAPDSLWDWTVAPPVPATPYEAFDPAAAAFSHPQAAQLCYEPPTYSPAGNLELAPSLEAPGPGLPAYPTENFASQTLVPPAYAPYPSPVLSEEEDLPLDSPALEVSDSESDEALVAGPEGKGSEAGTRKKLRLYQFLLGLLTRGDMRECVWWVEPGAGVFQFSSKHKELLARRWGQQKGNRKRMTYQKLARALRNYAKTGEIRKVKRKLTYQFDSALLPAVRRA
Method in brief: as §1

ELK3 = biological target: T6, ELK3 (Homo sapiens, UniProt P41970 1-407)
T6 sequence: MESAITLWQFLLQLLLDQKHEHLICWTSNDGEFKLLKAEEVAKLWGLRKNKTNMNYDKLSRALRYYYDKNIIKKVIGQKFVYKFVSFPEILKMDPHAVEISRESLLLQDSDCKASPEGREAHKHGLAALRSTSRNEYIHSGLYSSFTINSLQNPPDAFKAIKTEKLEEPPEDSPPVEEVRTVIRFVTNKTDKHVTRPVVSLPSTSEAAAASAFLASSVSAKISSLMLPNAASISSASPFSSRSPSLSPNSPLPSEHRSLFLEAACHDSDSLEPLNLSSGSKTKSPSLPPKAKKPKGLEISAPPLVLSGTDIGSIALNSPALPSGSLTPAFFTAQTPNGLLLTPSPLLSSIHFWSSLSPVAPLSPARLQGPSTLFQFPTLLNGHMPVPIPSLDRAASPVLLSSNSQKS
Method in brief: as §1

Q: TATTGG was tested. Which binding signal (FLI1) did it give?
A: The binding signal was 1.12 fold enrichment (6-mer frequency, TF over GST control).

Q: And the binding signal (ELK1)?
A: The binding signal was 1.14 fold enrichment (6-mer frequency, TF over GST control).

Q: What about the binding signal (GABPA) of the same sequence?
A: The binding signal was 1.22 fold enrichment (6-mer frequency, TF over GST control).

Q: What about the binding signal (ERG) of the same sequence?
A: The binding signal was 1.15 fold enrichment (6-mer frequency, TF over GST control).

Q: What about the binding signal (ELF1) of the same sequence?
A: The binding signal was 1.22 fold enrichment (6-mer frequency, TF over GST control).

Q: What about the binding signal (EHF) of the same sequence?
A: Its binding signal is 1.26 fold enrichment (6-mer frequency, TF over GST control).

Q: What about the binding signal (SPI1) of the same sequence?
A: The binding signal was 1.06 fold enrichment (6-mer frequency, TF over GST control).

Q: What about the binding signal (SPIB) of the same sequence?
A: The binding signal was 1.24 fold enrichment (6-mer frequency, TF over GST control).

Q: What about the binding signal (ELK3) of the same sequence?
A: The binding signal was 1.07 fold enrichment (6-mer frequency, TF over GST control).
